Screening data (PubChem BioAssay)
Rows were chosen to be rich in hits. Some 3.8% of all compounds tested hit in one or more screens of this group.
HepG2 viability: HepG2 cytotoxicity, counter-screen for TGF-b inhibitors; HepG2 CAGA-GFP viability, ATP luminescence, 18 h; Potency, µM (top dose mostly 46.1 µM), most hits filed as cytotoxic; 410,000 compounds, 0.76% hits
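CellTiter-Glo luminescence gave cytotoxicity after 18 hours at 37 degrees C. The cells were HepG2 CAGA-GFP in 1% FBS DMEM, stimulated with 500 pg/mL TGF-beta after compound addition. %Activity was normalised to no-cell wells (complete cell-killing) and DMSO (no toxicity), and curves were fitted and classified.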
TGFb inhibitor: blocks TGF-b signaling; AID 588855; Potency, µM (doses to about 46.1 µM), hits mostly inhibitors; 410,000 compounds, 1.2% hits; HepG2 CAGA-GFP TGF-b/SMAD3 reporter, GFP fluorescence, 18 h; TGF-beta stimulated, 500 pg/mL final; note: nearly all actives have a fitted effect of over 65% in size
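HEPG2 CAGA-GFP reporter cells (1000/well, DMEM with 1% FBS) received compounds, then recombinant TGF-beta at 500 pg/mL final for 18 hours at 37 degrees C. Per-cell GFP summed per well was normalised to unstimulated and stimulated DMSO controls before curve fitting.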
HT1080-NT tox: kills 2HG-producing HT-1080-NT fibrosarcoma cells | HT-1080-NT fibrosarcoma viability, CellTiter-Glo ATP luminescence, 48 h | 360,000 compounds, 1.6% hits | Potency, µM (top dose mostly 46.1 µM), hits mostly cytotoxic;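 note: NT is the 2HG producing partner of a matched IDH1 knockdown line; nearly all actives have a fitted effect of over 55% in size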
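HT-1080-NT; 750 cells/well; 5% FBS RPMI; 48 h compound, 37 degrees C; CellTiter-Glo luminescence; curve fitting and curve-class assignment.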
HT1080 IDH1KD tx: kills HT-1080 cells with IDH1 knockdown; 360,000 compounds, 2% hits; Potency, µM (highest dose often 46.1 µM), hits mostly cytotoxic; HT-1080 IDH1 knockdown viability, ATP luminescence, 48 h
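Viability of IDH1-knockdown HT-1080 fibrosarcoma cells was assessed by CellTiter-Glo after 48 h at 37 °C with titrated compound; concentration-effect curves were classified by fit quality and response size.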
ATXN2 expr inh: ATXN2 expression inhibition; HEK-293 ATXN2-luciferase reporter, luminescence, 24 h; Potency, µM (highest dose often 57 µM), usual class: inhibitors; 360,000 compounds, 0.72% hits; note: nearly all actives have a fitted effect of over 55% in size
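qHTS (up to 57 uM final) was run with 24 h compound exposure of reporter cells at 37 °C. Each well was multiplexed: SteadyGlo luminescence measured ATXN2-luciferase expression after a fluorogenic Gly-Phe-AFC viability readout (25 uM final).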
S2 tox: viability counter-screen for ATXN expression inhibitors | S2 cells (HEK-293 line with an ATXN2-luciferase reporter) viability, CellTiter-Fluor protease fluorescence, 24 h | Potency, µM (highest dose often 56.7 µM), hits mostly cytotoxic | 400,000 compounds, 0.49% hits; note: nearly all actives have a fitted effect of over 40% in size
Large screens that a line does not name were inactive; ! = a repeat was not active. Calls come from the whole dose curve; as a rule, active = well fitted curve in the direction sought with a large enough effect; inconclusive = small, poorly fitted or top-dose-only effect, or another doubt; inactive = no such curve, though single readings can be large; an effect the other way counts as inactive or inconclusive.

Cc1nn2c(=O)cc(COC(=O)c3ccccc3NC(=O)c3cccs3)nc2s1	none (no result: HT1080-NT tox, HT1080 IDH1KD tx, ATXN2 expr inh, S2 tox)
C(=C\c1ccco1)/c1ccc2ccccc2n1	TGFb inhibitor inconclusive, HT1080-NT tox inconclusive, HT1080 IDH1KD tx 10.3µM
NC(=O)[C@@H]1CCCN1C(=O)CC1(c2cccc(F)c2)CC(=O)N(C2CCCC2)C1=O (stereo partly drawn)	none (no result: HepG2 viability, TGFb inhibitor, HT1080-NT tox, HT1080 IDH1KD tx, ATXN2 expr inh)
Cc1nc2c(O)c3c(c(O)c2nc1C)C1C=CC3CC1	TGFb inhibitor inconclusive, HT1080-NT tox inconclusive, HT1080 IDH1KD tx 16.4µM, ATXN2 expr inh 28.2µM, S2 tox 5.62µM
CC(=O)Nc1c(C(=O)Nc2ccccc2F)oc2ccccc12	TGFb inhibitor inconclusive (no result: HT1080-NT tox, HT1080 IDH1KD tx)
O=C(O)c1ccc(N/N=C/c2ccc(-c3ccc(Br)cc3)o2)cc1	HT1080-NT tox 26µM, HT1080 IDH1KD tx 23µM
COc1cccc(Cn2nnc(C(=O)NCCc3ccc(Cl)cc3)c2N)c1	HepG2 viability 17.8µM, TGFb inhibitor inconclusive
O=c1[nH]c(/C=C/c2ccccc2F)nc2ccccc12	HT1080-NT tox inconclusive, HT1080 IDH1KD tx 5.8µM (no result: ATXN2 expr inh)
Cc1cc(NC(=O)CS(=O)(=O)c2cn(Cc3ccccc3Cl)c3ccccc23)no1	TGFb inhibitor inconclusive, HT1080-NT tox inconclusive, HT1080 IDH1KD tx inconclusive
CCn1cc([N+](=O)[O-])c(C(=O)N2N=C(c3ccc4ccccc4c3)CC2c2cc(Br)ccc2O)n1 (stereo not drawn)	TGFb inhibitor 20µM, HT1080-NT tox 20.6µM, HT1080 IDH1KD tx inconclusive, ATXN2 expr inh inconclusive
O=C(Nc1nnc(C2CC2)o1)c1ccc(S(=O)(=O)N2CCCCC2)cc1	TGFb inhibitor inconclusive
Cc1ccccc1-c1noc(N)c1C#N	HT1080-NT tox inconclusive, HT1080 IDH1KD tx 10µM
CN(C)c1ccc(C=c2c3cc(O)ccc3n3c2cc(-c2ccccc2)[n+]3C)cc1	TGFb inhibitor 11µM, HT1080 IDH1KD tx inconclusive
S=C1Cc2ccccc2N1	HepG2 viability 8.9µM, TGFb inhibitor 5.6µM, HT1080-NT tox 4.6µM, HT1080 IDH1KD tx 5.2µM, ATXN2 expr inh 6.3µM, S2 tox 5.6µM
COc1cccc(CCN2CCC(CNS(=O)(=O)c3cc(-c4cc(C)no4)ccc3OC)CC2)c1	TGFb inhibitor inconclusive, HT1080-NT tox inconclusive, HT1080 IDH1KD tx inconclusive, ATXN2 expr inh inconclusive
CC(=O)Oc1ccccc1N(C(C)=O)S(=O)(=O)c1ccc2ccccc2c1	none
N#Cc1nc(Nc2cc(F)cc(F)c2)c2ncn(CC(F)F)c2n1	S2 tox inconclusive (no result: HT1080-NT tox, HT1080 IDH1KD tx)
CCOC(=O)c1ccc(NC(=O)Nc2ccc(S(N)(=O)=O)cc2)cc1	none
COc1cc(-c2noc(-c3ccc(NCC4CCCO4)c([N+](=O)[O-])c3)n2)cc(OC)c1OC (stereo not drawn)	none (no result: HT1080-NT tox, HT1080 IDH1KD tx)
CCOC(=O)N1CCC(NC(=O)c2ccc3c(c2)N=C(C)c2c(C)ccc(C)c2S3)CC1	TGFb inhibitor inconclusive, HT1080-NT tox 2.1µM, HT1080 IDH1KD tx 2.3µM, S2 tox inconclusive (no result: ATXN2 expr inh)
O=C(Nc1ccc2c(c1)N(C1CCCC1)C(=O)c1ccccc1S2)c1ccccc1	S2 tox inconclusive (no result: HT1080-NT tox, HT1080 IDH1KD tx)
Cc1csc(NC(=O)c2cn3ccccc3n2)n1	HT1080-NT tox inconclusive, HT1080 IDH1KD tx inconclusive, ATXN2 expr inh 4µM
O=c1c2ccccc2oc2cc(-c3ccc4[nH]ccc4c3)ccc12	TGFb inhibitor inconclusive, HT1080-NT tox inconclusive, HT1080 IDH1KD tx 3.7µM, S2 tox inconclusive
CCOC(=O)c1c(CSC(=N)N)n(-c2ccc(C)cc2)c2cc(Br)c(OC(C)=O)cc12	HepG2 viability 11µM, TGFb inhibitor 22µM, ATXN2 expr inh inconclusive, S2 tox 25µM
COC(=O)C=C1CCC2C3CCC4=CC(=O)C(Br)CC4(C)C3C(=O)CC12C (stereo not drawn)	ATXN2 expr inh 32µM (no result: S2 tox)
O=c1[nH]c2ccccc2c(O)c1O	HT1080-NT tox 18µM, HT1080 IDH1KD tx inconclusive
O=c1c(Cl)c(NCCCO)cnn1-c1nc2ccccc2[nH]1	HT1080-NT tox 13µM, HT1080 IDH1KD tx 13µM, ATXN2 expr inh inconclusive, S2 tox inconclusive
C=C1C(=O)[C@@]23C(CC[C@@H]1[C@H]2O)[C@@]12CO[C@]3(O)[C@@H](O)[C@@H]1C(C)(C)CC[C@@H]2O (stereo partly drawn)	ATXN2 expr inh 9.7µM (no result: HepG2 viability, TGFb inhibitor, HT1080-NT tox, HT1080 IDH1KD tx, S2 tox)
O=c1c2ccccc2n(Cc2ccccc2F)c(=O)n1-c1cccc(F)c1	none (no result: HT1080-NT tox, HT1080 IDH1KD tx)
Cc1ccc(N=Nc2ccc(O)c3ncccc23)cc1C	HT1080-NT tox inconclusive, HT1080 IDH1KD tx inconclusive, S2 tox inconclusive
CC(C)(C)OC(=O)NCCCC[C@H](NC(=O)c1[nH]cnc1C(=O)Nc1ccc(CNC(=O)OC(C)(C)C)cc1)C(=O)OC(C)(C)C	HT1080-NT tox inconclusive, HT1080 IDH1KD tx inconclusive, S2 tox inconclusive
O=C(CSc1ncnc2c1oc1ccccc12)Nc1nc2ccccc2s1	HepG2 viability 12.6µM, TGFb inhibitor inconclusive, HT1080-NT tox inconclusive, HT1080 IDH1KD tx inconclusive, ATXN2 expr inh inconclusive, S2 tox inconclusive
Cc1ccc(/C=N/Nc2ccc(C(=O)O)cc2)s1	ATXN2 expr inh 0.95µM
CCn1c(-c2ccccc2F)nc2cc(C(=O)NCC3CCOCC3)cc(NC(C)=O)c21	none (no result: HepG2 viability, TGFb inhibitor, HT1080-NT tox, HT1080 IDH1KD tx, ATXN2 expr inh)
COC(=O)c1ccccc1-c1cc(C)cc2c1OC(CNC(=O)c1cc(C)n(C)n1)C2 (stereo not drawn)	none (no result: HepG2 viability, TGFb inhibitor, HT1080-NT tox, HT1080 IDH1KD tx, ATXN2 expr inh)
COc1cccc(-c2nnc(Nc3nc4c(F)cccc4s3)o2)c1	TGFb inhibitor inconclusive, HT1080-NT tox 7.9µM, HT1080 IDH1KD tx 6.3µM
O=C(O)c1ccc(N/N=C/c2ccc(-c3ccccc3)cc2)cc1	HT1080-NT tox 16µM, HT1080 IDH1KD tx 10µM
COc1ccc(OC)c(-c2ccnc(-n3ncc(C(=O)NC(C)(C)CO)c3C3CC3)n2)c1	none (no result: HepG2 viability, TGFb inhibitor, HT1080-NT tox, HT1080 IDH1KD tx, ATXN2 expr inh)
O=C(N/N=C/c1ccc(-c2ccccc2Cl)o1)c1ccccc1	HT1080 IDH1KD tx inconclusive
